# Gal4-VP16 FLuc = Gal4-VP16 reporter inhibition counter-screen. Drosophila S2 Gal4-VP16 UAS-luciferase, luminescence, 20 h. Potency, µM (top dose mostly 53.6 µM), for the others: top-dose activity, negative = inhibition, most hits filed as inhibitors. actives 3.5% (n = 310,000). AID 2546;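 further: Gal4-VP16 expression switched on by copper sulfate through the metallothionein promoter; on the % scale 0 is the no-effect control and ±100 the full control effect; nearly all actives have a fitted effect of over 50% in size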
# GLP1R cytotox = cytotoxicity counter-screen for GLP-1 receptor inverse agonists; HEK293 cAMP-luciferase reporter cells, luminescence, 24 h; Potency, µM (titrated, usually from 38.3 µM), for the others: top-dose activity change, negative = inhibition, actives largely listed as inhibitors; actives 0.13% (n = 410,000); AID 624418;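 further: loss of luciferase light is scored as toxicity; on the % scale 0 is the no-effect control and ±100 the full control effect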
#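 Cells in DMEM/10% Nu serum/1% pen-strep, 1536-well format. Pre-incubated 12 h, dosed with 23 nL compound, incubated a further 24 h. Luciferase detection, 12 min at room temp, luminescence.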
# RORgamma inh = inhibitors of mouse ROR gamma transcriptional activity. P51450. Drosophila S2 Gal4-RORgamma UAS-luciferase reporter, 20 h. Potency, µM (titrated, usually from 53.6 µM), inactives show at the top dose activity change, negative = inhibition, usual class: inhibitors. actives 5.4% (n = 310,000); further: on the % scale 0 is the no-effect control and ±100 the full control effect; nearly all actives have a fitted effect of over 60% in size
#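 Read-out: Photinus luciferase luminescence; inhibitors lower reporter signal. Insect Schneider cells with Gal4-ROR gamma fusion under metallothionein promoter, UAS reporter; 700 uM final copper sulfate induction, 20 hr, ambient temperature.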
# GLP1R ag = GLP-1 receptor (human) agonism; P43220; HEK293 GLP-1R CRE-luciferase, luminescence, 4-6 h; cells express a hypersensitive GLP-1R form; Potency, µM (titrated, usually from 45.6 µM), without a hit: at the highest dose activation, most hits filed as activators; actives 0.007% (n = 380,000); AID 624172; further: % of control where 0% means no effect
# Target sequence (P43220 whole entry, looked up): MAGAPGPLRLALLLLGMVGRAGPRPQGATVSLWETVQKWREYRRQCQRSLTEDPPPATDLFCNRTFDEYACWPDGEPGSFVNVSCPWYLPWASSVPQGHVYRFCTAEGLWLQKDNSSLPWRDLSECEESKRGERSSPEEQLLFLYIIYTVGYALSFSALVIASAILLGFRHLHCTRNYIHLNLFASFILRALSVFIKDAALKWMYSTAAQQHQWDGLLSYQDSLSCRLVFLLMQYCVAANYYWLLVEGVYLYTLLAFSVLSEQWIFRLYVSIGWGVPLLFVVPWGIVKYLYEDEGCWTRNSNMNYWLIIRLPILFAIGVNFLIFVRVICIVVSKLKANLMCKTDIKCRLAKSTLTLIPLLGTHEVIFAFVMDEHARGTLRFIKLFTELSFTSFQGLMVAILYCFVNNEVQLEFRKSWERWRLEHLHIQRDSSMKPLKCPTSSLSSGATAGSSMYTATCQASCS
# GLP-1R inv ag = GLP-1 receptor (human) inverse agonism; HEK293 GLP-1R CRE-luciferase, luminescence, 24 h; GLP-1R form is constitutively active; Potency, µM (highest dose often 38.3 µM), without a hit: top-dose activity change, negative = inhibition, actives largely listed as inhibitors; AID 624417; actives 1.6% (n = 410,000); further: on the % scale 0 is the no-effect control and ±100 the full control effect; nearly all actives have a fitted effect of over 55% in size
#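 Inverse agonism was detected as reduced cAMP-driven luciferase luminescence after 24 h compound treatment. The cells were HEK293 clones expressing constitutively active human GLP-1R with the reporter. Reporter-only and GPR119 cell lines served as counterscreen controls.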
# * marks the source's active call; other numbers are inactive results; i = inactive; ? = inconclusive; · = no result shown; [ ] = remark or other dose. Most compounds without a hit are left out; they make up all but 5.9% or so of the library. The call rests on the fitted dose curve; in most records, active means well fitted curve in the direction sought with a large enough effect; inconclusive means small, poorly fitted or top-dose-only effect, or another doubt; inactive means no such curve, though single readings can be large; an effect the other way counts as inactive or inconclusive. Potency means the concentration at half of the fitted maximal effect.
SMILES,Gal4-VP16 FLuc,GLP1R cytotox,RORgamma inh,GLP1R ag,GLP-1R inv ag
Cc1ccc(-c2nn(-c3ccccn3)c(=O)c3ccccc23)cc1C,-2.7%,-7.7%,-35.0%,10.7%,10µM*
C=CS(=O)(=O)c1sc(Cl)c(N2CCOCC2)c1[N+](=O)[O-],7.08µM*,?,10µM*,-2.7%,?
C/C=C(\C)C(=O)OC1[C@@H]2C=C3C4CC(=O)OC(c5ccoc5)[C@]4(C)CCC3[C@@](C)(C2=O)C(C(O)C(=O)OC)C1(C)C (some centres undefined),-0.3%,·,0.8%,·,·
CC(C)C1NC(=S)N(Cc2ccccc2)C1=O (centres undefined),?,0.2%,?,-0.4%,1.9%
COc1ccc(NS(=O)(=O)c2ccc(NC(C)=O)cc2)c(OC)c1,1.5%,-17.8%,13.8%,2.3%,?
COc1ccccc1NC(=S)NCc1ccccn1,?,0.0%,?,15.2%,-30.4%
COC(=O)NNC(=S)Nc1ccc(Br)cc1,-14.6%,3.1%,14.1µM*,-1.8%,26.1%
Cn1c(=S)c2[nH]c(SCCN3CCCC3)nc2n(C)c1=O,?,?,1µM*,-4.7%,5.62µM*
C/C(=N\NC(=O)COc1ccc(C(C)(C)C)cc1)c1ccc2c(c1)OCCO2,-21.9%,-6.0%,-5.5%,21.3%,-21.1%
COc1ccc(CN2C(=S)NC(C)(C)CC2(C)O)cc1 (centres undefined),?,?,12.6µM*,-3.1%,?
Cn1c(=O)c(-c2ccc(Cl)cc2)nc2cnc(N3CCOCC3)nc21,7.1%,·,26.7%,·,·
CCc1c(C)c(C#N)c2nc3ccccc3n2c1Nc1cccc(C(F)(F)F)c1,·,96.8%,·,·,-13.1%
O=C1[C@H]2[C@H]3[C@H](O)[C@H](O)C/C(=N/OCc4ccccc4)[C@H]3CC[C@@H]2C(=O)N1C1CCCCC1,3.7%[10 µM],·,-8.5%[10 µM],·,·
N#C/C(=C(O)\C=C\c1ccccc1)c1nc2ccccc2[nH]1,-21.3%,0.3%,2µM*,-1.4%,0.4%
CO[C@H]1COC(=O)[C@H](C)NC(=O)C/C=C\[C@@H](C)[C@H](OC)COC(=O)C/C=C\[C@@H]1C,-4.3%[10 µM],·,2.4%[10 µM],·,·
Cc1ccc(C(=O)CSc2nccn2-c2ccccc2)cc1,?,-10.4%,10µM*,3.3%,?
O=[N+]([O-])c1cc(S(=O)(=O)N2CCCCCC2)ccc1F,4.47µM*,?,5.62µM*,-20.8%,?
CC(=O)Nc1ccc(C=NNc2nnc(NN=Cc3ccc(NC(C)=O)cc3)c3ccccc23)cc1,·,-0.3%,·,-1.8%,0.4%
COc1cccc(-c2nnc(NC(=O)CCS(=O)(=O)c3ccc(C)cc3)o2)c1,·,12.7%,·,-5.5%,4.7%
FC(F)Oc1ccc(NC(=S)NC2CCCCCCC2)cc1,10µM*,-15.6%,3.55µM*,1.2%,4.47µM*
COc1cccc(-c2nnc3sc(C4CCCCC4)nn23)c1,-11.3%,-7.1%,9.8%,-23.8%,-10.0%
S=C(NCc1ccc(Cl)cc1)NC1CCN(Cc2ccccc2)CC1,?,?,?,6.2%,3.55µM*
COc1cc(/C=C/c2sc3ccccc3[n+]2CCCS(=O)(=O)[O-])ccc1O,?,10µM*,?,-2.5%,31.4%
COC(=O)C1=C(C)N(Cc2ccccc2)[C@]23O[C@](C(=O)OC)(C(=O)N2C1c1ccccc1)C1CCCC(=O)C13 (some centres undefined),-1.3%[10 µM],·,?,·,·
Cc1ccc(S(=O)(=O)N(CC(=O)NCCSCc2ccco2)c2cc(C)ccc2C)cc1,·,1.6%,·,0.0%,11.2µM*
CCC1CCc2sc(C(=O)NC3CCN(Cc4ccccc4)CC3)cc2C1 (centres undefined),·,?,·,7.6%,5.01µM*
Cc1cccc(-c2n[nH]c(=S)n2C)c1,?,8.3%[0.307 µM],?,0.5%,-7.5%[0.307 µM]
COc1ccc(NCc2cc3cc4c(cc3n(CC(=O)Nc3cc(C)ccc3C)c2=O)OCCO4)cc1,·,-0.6%,·,-3.0%,-0.6%
CN(C)c1nc(-c2ccc3c(c2)OCO3)nc2ccccc12,-2.0%,·,-4.7%,·,·

# Bioassay records deposited in PubChem by National Center for Advancing Translational Sciences (NCATS).
